Laboratory results reported in the supplement of paper PMC10849652.
The full data set covers some 8,800 targets. This sample favours those with a hit. About 0.5% of all pairs of compound and target were hits. Values without a mark were called inactive.

Key:
Test in all cases: log2 fold change, soluble protein after heating vs DMSO (PISA); higher = thermal stabilisation; K562 lysate, 10 uM; active = over 0.2 and 3.5 SD of the protein, either way, in both replicates (recomputed)
[1] = compound: C1=CC=C(C=C1)[C@H](COC2=CC3=C(C=C2)NC(=O)N3)NC(=O)C4=CC=CN(C4=O)CC5=CC(=C(C=C5)F)F
How it was run: (§1)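 Quantification was by TMTpro 16plex LC-MS/MS with equalised channel sums, applied to the supernatant after 21,000xg for 90 min. Samples were crude K562 extract at 1 mg/mL protein in PBS pH 7.4 with 1 mM MgCl2, treated with 10 μM compound for 30 min, heated for 3 min across 48°C-58°C, pooled and brought to 0.5% NP-40 at 4°C. Values are log-two fold changes in thermal stability relative to solvent controls, from duplicates.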

[2] = compound: CC1=C(SC2=C1C(=N[C@H](C3=NN=C(N32)C)CC(=O)N)C4=CC=C(C=C4)Cl)C
How it was run: as §1

[3] = compound: CC1=C2C(=CC=C1)N=C(N(C2=O)C3=CC=CC=C3C)CN4C=NC5=C(N=CN=C54)N
How it was run: as §1

[4] = compound: Cc1sc2c(c1C)C(c1ccc(Cl)cc1)=N[C@@H](CC(=O)OC(C)(C)C)c1nnc(C)n1-2
How it was run: as §1

[5] = compound: c1ccc([C@@H]2C[C@H]2NC2CCNCC2)cc1
How it was run: as §1

Chain of UniProt Q8TEW0 (Q8TEW0 whole entry, looked up): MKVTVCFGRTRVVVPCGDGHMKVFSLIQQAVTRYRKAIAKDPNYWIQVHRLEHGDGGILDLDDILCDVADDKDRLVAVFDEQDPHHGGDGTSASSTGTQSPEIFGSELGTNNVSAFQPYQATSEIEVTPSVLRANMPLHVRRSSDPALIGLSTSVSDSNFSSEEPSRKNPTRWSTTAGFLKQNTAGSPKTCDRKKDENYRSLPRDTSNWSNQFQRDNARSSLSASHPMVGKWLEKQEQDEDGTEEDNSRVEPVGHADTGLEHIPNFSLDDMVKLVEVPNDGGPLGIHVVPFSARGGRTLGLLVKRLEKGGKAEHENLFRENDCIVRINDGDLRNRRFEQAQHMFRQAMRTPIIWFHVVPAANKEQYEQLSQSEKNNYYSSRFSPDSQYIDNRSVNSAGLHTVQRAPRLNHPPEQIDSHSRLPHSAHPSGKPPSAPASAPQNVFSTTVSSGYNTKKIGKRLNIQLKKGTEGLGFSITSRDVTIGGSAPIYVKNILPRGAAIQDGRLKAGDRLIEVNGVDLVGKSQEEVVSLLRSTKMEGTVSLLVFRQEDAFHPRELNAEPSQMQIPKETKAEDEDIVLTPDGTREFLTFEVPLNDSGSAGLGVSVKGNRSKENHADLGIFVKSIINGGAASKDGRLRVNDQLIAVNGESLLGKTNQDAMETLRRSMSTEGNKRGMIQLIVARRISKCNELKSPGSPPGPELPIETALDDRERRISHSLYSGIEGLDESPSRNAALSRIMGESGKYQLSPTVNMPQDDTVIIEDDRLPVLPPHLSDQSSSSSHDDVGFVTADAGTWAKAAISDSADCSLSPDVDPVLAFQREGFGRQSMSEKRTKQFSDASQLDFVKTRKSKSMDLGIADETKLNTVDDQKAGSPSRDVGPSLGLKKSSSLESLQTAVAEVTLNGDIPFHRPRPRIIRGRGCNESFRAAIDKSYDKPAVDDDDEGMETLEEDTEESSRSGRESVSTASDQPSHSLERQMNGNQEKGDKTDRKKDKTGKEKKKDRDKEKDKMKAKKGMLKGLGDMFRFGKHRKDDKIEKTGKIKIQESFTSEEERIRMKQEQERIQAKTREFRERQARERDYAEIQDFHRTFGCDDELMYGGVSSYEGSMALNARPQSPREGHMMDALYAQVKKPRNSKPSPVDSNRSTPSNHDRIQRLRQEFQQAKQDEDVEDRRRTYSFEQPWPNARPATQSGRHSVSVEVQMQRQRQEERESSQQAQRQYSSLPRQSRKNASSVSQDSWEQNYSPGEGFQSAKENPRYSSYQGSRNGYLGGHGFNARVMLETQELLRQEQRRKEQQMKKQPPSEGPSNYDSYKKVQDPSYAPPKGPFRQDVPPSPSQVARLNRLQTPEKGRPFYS
Chain of UniProt Q9BTX1 (Q9BTX1 whole entry, looked up): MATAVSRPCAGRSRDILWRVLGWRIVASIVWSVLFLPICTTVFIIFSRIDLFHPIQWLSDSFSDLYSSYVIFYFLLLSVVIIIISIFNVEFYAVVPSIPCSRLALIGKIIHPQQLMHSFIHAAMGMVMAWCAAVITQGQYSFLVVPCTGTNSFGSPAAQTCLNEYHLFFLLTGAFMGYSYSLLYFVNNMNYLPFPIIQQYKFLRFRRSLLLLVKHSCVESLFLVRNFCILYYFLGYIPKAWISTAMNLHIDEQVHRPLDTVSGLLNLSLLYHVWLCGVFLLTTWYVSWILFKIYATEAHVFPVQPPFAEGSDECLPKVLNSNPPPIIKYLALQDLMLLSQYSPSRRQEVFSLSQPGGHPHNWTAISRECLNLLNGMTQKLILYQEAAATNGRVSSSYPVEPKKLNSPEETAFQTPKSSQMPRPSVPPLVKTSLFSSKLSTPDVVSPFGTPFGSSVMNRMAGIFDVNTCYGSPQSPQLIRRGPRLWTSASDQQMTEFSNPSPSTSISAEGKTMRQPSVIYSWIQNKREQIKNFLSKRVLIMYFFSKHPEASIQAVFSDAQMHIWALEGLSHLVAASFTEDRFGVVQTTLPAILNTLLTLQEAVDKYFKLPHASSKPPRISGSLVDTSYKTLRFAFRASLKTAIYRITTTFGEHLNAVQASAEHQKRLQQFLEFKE
Chain of UniProt P20585 (P20585 whole entry, looked up): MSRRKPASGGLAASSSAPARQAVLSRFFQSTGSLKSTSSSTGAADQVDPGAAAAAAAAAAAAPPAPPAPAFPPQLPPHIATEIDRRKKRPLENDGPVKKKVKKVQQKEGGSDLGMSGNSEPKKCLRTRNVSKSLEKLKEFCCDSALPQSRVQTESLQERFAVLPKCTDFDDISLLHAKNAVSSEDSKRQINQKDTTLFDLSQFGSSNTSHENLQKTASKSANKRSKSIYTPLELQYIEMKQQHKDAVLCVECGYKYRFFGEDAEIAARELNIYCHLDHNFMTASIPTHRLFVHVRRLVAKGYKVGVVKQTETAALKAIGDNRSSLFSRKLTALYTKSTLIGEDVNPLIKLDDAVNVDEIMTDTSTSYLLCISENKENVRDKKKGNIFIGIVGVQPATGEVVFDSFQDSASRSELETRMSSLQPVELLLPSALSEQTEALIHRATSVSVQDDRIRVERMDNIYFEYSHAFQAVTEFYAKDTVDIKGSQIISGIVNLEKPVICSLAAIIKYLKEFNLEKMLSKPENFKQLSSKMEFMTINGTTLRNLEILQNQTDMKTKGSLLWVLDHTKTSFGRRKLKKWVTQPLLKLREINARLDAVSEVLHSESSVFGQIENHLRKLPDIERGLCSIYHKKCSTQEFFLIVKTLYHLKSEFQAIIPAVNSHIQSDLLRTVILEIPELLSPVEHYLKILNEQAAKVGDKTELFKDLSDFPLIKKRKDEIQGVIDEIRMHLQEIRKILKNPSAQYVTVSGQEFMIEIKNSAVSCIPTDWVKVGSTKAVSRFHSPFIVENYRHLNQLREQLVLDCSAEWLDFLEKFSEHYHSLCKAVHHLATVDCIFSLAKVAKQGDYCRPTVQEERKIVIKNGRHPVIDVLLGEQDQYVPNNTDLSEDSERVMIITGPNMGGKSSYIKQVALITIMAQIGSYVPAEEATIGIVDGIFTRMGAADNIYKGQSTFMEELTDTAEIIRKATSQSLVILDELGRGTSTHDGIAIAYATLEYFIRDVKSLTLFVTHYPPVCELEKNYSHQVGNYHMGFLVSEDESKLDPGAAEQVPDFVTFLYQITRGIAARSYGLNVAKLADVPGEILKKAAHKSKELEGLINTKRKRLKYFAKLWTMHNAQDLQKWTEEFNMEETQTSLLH
Chain of UniProt Q99836 (Q99836 whole entry, looked up): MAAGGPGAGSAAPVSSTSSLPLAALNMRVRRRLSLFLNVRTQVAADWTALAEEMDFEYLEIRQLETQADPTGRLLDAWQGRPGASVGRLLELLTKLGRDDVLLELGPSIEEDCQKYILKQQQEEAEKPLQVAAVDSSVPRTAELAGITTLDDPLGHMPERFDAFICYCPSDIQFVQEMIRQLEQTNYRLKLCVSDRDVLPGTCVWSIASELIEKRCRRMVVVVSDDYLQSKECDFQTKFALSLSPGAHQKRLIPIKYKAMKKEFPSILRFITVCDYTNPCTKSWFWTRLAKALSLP
Chain of UniProt Q9BPZ3 (Q9BPZ3 whole entry, looked up): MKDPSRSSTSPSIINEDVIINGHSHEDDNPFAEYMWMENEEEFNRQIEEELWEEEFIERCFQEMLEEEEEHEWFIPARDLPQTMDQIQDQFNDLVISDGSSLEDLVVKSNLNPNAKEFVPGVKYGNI
Chain of UniProt P04150 (P04150 whole entry, looked up): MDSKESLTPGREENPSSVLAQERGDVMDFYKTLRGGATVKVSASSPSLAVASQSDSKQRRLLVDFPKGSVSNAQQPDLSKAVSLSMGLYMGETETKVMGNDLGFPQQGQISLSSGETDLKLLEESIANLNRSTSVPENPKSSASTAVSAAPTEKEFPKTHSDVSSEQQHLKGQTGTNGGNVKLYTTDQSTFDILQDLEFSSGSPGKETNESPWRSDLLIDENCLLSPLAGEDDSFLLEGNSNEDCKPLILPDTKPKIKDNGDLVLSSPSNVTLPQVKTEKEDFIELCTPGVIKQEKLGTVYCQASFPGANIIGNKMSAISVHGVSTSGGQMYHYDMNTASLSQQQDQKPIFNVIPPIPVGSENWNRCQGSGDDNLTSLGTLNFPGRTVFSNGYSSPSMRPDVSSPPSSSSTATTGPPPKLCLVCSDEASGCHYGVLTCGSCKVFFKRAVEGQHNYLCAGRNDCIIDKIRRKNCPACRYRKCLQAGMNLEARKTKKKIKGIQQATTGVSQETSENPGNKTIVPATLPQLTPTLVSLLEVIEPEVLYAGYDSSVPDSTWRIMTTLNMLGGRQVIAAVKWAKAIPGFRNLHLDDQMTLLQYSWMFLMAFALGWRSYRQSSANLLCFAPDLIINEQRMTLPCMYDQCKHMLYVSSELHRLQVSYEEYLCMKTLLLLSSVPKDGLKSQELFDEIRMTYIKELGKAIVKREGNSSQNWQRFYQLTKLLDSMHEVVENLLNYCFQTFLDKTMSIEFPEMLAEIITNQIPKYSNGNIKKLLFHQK
Chain of UniProt P49116 (P49116 whole entry, looked up): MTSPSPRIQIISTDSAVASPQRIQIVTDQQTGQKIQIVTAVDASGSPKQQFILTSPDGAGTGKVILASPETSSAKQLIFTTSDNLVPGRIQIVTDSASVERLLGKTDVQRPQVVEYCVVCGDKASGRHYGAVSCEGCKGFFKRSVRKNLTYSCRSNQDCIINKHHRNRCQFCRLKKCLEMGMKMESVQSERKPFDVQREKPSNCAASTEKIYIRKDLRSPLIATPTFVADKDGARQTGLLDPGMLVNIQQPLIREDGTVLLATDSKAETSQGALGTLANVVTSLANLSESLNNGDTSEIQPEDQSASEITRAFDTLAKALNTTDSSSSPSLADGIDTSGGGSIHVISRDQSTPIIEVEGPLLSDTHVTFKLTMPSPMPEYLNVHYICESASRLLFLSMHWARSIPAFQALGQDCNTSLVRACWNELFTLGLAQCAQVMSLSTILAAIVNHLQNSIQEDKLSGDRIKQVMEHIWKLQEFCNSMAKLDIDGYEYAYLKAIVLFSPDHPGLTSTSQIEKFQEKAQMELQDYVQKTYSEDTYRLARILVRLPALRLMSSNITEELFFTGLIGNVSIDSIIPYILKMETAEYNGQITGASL

Row | Target | log2 fold change [1] | log2 fold change [2] | log2 fold change [3] | log2 fold change [4] | log2 fold change [5]
1 | PAIP2 (UniProt Q9BPZ3) | -0.009 | 0.042 | 0.03 | 0.021 | 0.036
2 | MTA1 (UniProt Q13330) | 0.005 | -0.01 | 0.01 | 0.055 | 0.012
3 | PARD3 (UniProt Q8TEW0) | 0.078 | 0.063 | -0.028 | 0.09 | -0.024
4 | NR3C1 isoform 3 (UniProt P04150) | 0.292 (active) | 0.034 | -0.001 | -0.035 | 0.084
5 | NMRAL1 (UniProt Q9HBL8) | -0.09 | 0.049 | 0.009 | -0.071 | -0.027
6 | MRPS18A isoform 2 (UniProt Q9NVS2) | 0.005 | -0.101 | 0.054 | 0.066 | 0.2
7 | MSH3 (UniProt P20585) | 0.018 | 0.014 | 0.039 | -0.008 | 0.04
8 | N6AMT1 (UniProt Q9Y5N5) | -0.046 | -0.086 | -0.046 | -0.011 | 0.052
9 | MYH11 isoform 2 (UniProt P35749) | 0.037 | -0.021 | 0.004 | -0.065 | 0.025
10 | MYD88 isoform 6 (UniProt Q99836) | 0.019 | -0.021 | 0.026 | -0.008 | 0.013
11 | NUF2 (UniProt Q9BZD4) | -0.03 | 0.008 | 0.018 | 0.007 | 0.016
12 | MYO1D (UniProt O94832) | -0.006 | 0.002 | 0.015 | -0.006 | 0.02
13 | NR2C2 isoform 2 (UniProt P49116) | -0.078 | -0.08 | -0.04 | 0.243 | 0.047
14 | MTHFD1, A0A384N5Y3 | -0.003 | -0.002 | 0.015 | 0.018 | 0.071
15 | NPTN (UniProt Q9Y639) | 0.026 | -0.045 | -0.038 | -0.018 | -0.006
16 | NSA2 (UniProt O95478) | 0.111 | -0.135 | -0.018 | -0.042 | 0.122
17 | MTMR6 (UniProt Q9Y217) | 0.015 | 0.01 | 0.006 | -0.065 | 0.062
18 | OCRL (UniProt Q01968) | 0.018 | 0.056 | 0.003 | 0.013 | -0.017
19 | NFATC2 (UniProt Q13469) | 0.027 | 0.073 | 0.064 | 0.031 | -0.1
20 | N4BP2 (UniProt Q86UW6) | 0.024 | 0.04 | 0.064 | -0.022 | -0.068
21 | NPM3 (UniProt O75607) | 0.172 | -0.045 | -0.009 | -0.03 | -0.157
22 | NUSAP1 (UniProt Q9BXS6) | 0.039 | 0.018 | -0.001 | 0.026 | -0.223
23 | MYOM1 (UniProt P52179) | -0.012 | 0.088 | -0.111 | -0.135 | -0.079
24 | NDC1 (UniProt Q9BTX1) | 0.001 | -0.055 | 0.003 | 0.02 | -0.172
